Compounds with a hit are over-represented: about 6.1% of the library has one in this group of screens.
D1 antag: antagonists of human D1 dopamine receptor; P21728; HEK293 TREx D1 cells, calcium flux, dopamine EC80; stronger effect = lower value; activity change, negative = inhibition, % at 10 µM; 360,000 compounds, 3.2% hits; AID 504652; in the data active = activity change below about -30%
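Using tetracycline-induced force-coupled D1 Hek293 cells and a calcium dye, signals were followed for 180 s after compound, then for 180 s after EC80 dopamine, to detect inhibitors.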
D1 potentiator: potentiators of human D1 dopamine receptor. HEK293 TREx D1 cells, calcium flux, dopamine EC20 potentiation. 360,000 compounds, 0.036% hits. potentiation, % at 10 µM. P21728; in the data active = potentiation above about 30%
DRD3 agonist: agonists of human D3 dopamine receptor | max activation, % | 410,000 compounds, 0.58% hits | D3R DiscoveRx beta-arrestin cells, luminescence, 90 min; in the data active = max activation above about 30%
Target sequence (P35462 whole entry, looked up): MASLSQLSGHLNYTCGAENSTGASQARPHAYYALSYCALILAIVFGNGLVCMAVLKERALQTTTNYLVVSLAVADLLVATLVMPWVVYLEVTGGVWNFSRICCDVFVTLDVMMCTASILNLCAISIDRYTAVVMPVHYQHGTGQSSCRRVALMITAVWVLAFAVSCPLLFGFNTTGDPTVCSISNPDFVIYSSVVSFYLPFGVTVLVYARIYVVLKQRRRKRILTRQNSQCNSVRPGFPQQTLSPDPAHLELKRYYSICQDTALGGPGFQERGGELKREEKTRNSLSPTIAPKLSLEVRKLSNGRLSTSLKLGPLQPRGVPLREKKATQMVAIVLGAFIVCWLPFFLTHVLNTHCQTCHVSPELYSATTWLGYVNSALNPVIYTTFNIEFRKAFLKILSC
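Agonist-mode cell screen: cells plated at 1500/well and incubated overnight at 37 °C, then exposed to library compounds for 90 min at 37 °C. Detection reagent was added for 30–60 min at room temperature, and luminescence was read.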
D3 antag: blocks the human D3 dopamine receptor. P35462. D3R cells, DiscoveRx beta-arrestin luminescence, antagonist mode; stronger effect = lower value. max response, negative = inhibition, %. 360,000 compounds, 2.5% hits. AID 652054; in the data active = max response below about -50%; inconclusive = no clear call, values can overlap the other calls
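Cells expressing the human receptor were seeded at 1500 cells/well, incubated overnight at 37 degrees C in 5% CO2, then exposed to library compounds with dopamine controls for 90 minutes at 37 degrees C before luminescent detection.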
D1 agonist: agonists of human D1 dopamine receptor; P21728; HEK293 T-REx D1 cells, calcium flux, agonist mode; activation, % at 2 µM; 360,000 compounds, 1% hits; in the data active = activation above about 30%
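Tetracycline-induced HEK293 TREx D1 cells, force-coupled to calcium signalling, were dye-loaded with a no-wash calcium kit. Compound was pin-added after a 10 s baseline. Fluorescence was read kinetically at 1 cycle/s for 180 s, with calcium rises flagged as agonism.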
Hits are given with their value; - = inactive; ? = inconclusive; . = not tested or not shown; ! = not confirmed by another sample.

SMILES	D1 antag	D1 potentiator	DRD3 agonist	D3 antag	D1 agonist
COc1cccc2sc(N(CCCN(C)C)C(=O)c3ccc(S(=O)(=O)N4CCCc5ccccc54)cc3)nc12	-	-	-	-	39
COc1ccc(-c2nnc(C3CCN(C(=O)c4ccccc4F)CC3)o2)cc1	-	-	-	.	-
Cc1cc(OCC(=O)Nc2cccc(S(=O)(=O)N3CCCC3)c2)ccc1Cl	-30.1	-	-	-	-
O=C(NC1CCCC1)c1cc2cc(Br)ccc2o1	-78	-	-	-	-
COc1ccc2[nH]c3c(c2c1)CCN1C(=O)C(CC(=O)NCCCN(C)C)C[C@H](C(=O)N2CCCCC2)[C@@]31CCc1ccccc1 (some centres undefined)	.	.	-	-	.
O=C(Nc1ncc(Cc2ccccc2Cl)s1)c1ccc2c(c1)CC(c1ccccc1)OC2=O (centres undefined)	-	-	-	.	-
Cc1ccc(CNC(=O)C2(C)CCN2C(=O)Cc2ccc(C(C)(C)C)cc2)cc1 (centres undefined)	.	.	-	-	.
CCOC(=O)N1CCN(C(=O)c2ccc(Cl)c(S(=O)(=O)N3CCCC3)c2)CC1	-	33.5	-	-	-
COc1cc(/C=N/NC(=O)CC2(C)OCCO2)cc(Br)c1O	-	-	-	-	-
Cc1cccc(NC(=O)c2cc3c(=O)n4ccccc4nc3n2C)c1C	-	-	-	.	-
O=[N+]([O-])c1ccc(NC(=S)NCc2ccncc2)cc1	-41	-	-	-	32
COC(=O)c1c(-c2ccc(S(C)(=O)=O)cc2)sc2cc(OC)ccc12	.	.	30.9	-	.
O=C(NC(c1ccc(F)cc1)c1cnccn1)C1CCN(CCOc2ccc(Cl)cc2Cl)CC1 (centres undefined)	.	.	-	-71.0	.
CCOC(=O)COc1c(OC)cc(Cl)cc1C1Nc2ccccc2C(=O)N1c1ccccc1 (centres undefined)	-	-	-	-59	-
CC(=O)c1cc(C(=O)N2CCc3c([nH]c4ccccc34)C2C2CCCCC2)[nH]n1 (centres undefined)	-	-	-	-	-
CCN(C(=O)CSc1nc(C)nc2sc(C)c(C)c12)C1CCS(=O)(=O)C1 (centres undefined)	-32.8	-	-	-	-
O=C(Nc1ccc(Oc2cccc(C(F)(F)F)c2)nc1)c1ccco1	-40.6	-	-	-	-
CCOC(=O)c1[nH]c2ccccc2c1NC(=S)Nc1ccccc1	-	-	-	-	-
CC1(C)O[C@H]2[C@@H](O1)[C@@H](C(=O)Nc1cc(F)ccc1F)O[C@@H]1OC(C)(C)O[C@@H]12	-	-	-	.	-
COc1cccc(Cn2ncc3c4sc(C)cc4n(C)c3c2=O)c1	-	-	.	.	-
Cc1ccc(-c2ccc(SCC(=O)NC3CCCCC3)nn2)cc1	-	-	-	-	-
Oc1nc(Nc2ccc(F)cc2)sc1/C=C1\C=Nc2ccccc21	-	-	-	-	-
Cc1cc(F)ccc1-n1nnc(C(N)=O)c1C	-	-	-	.	-
O=C(NC1(C(F)(F)F)NC(=O)N(CC2CCCCC2)C1=O)c1ccco1 (centres undefined)	-	-	-	-51	-
COC(=O)c1ccc(NC(=O)CN2C(=O)CC(c3ccccc3)Sc3ccccc32)cc1 (centres undefined)	-	-	-	.	-
SMILES	D1 antag	D1 potentiator	DRD3 agonist	D3 antag	D1 agonist
CN1CCN(c2ccc(NC(=O)c3ccc(C#N)cc3F)cc2Cl)CC1	-	-	-	-57	-
CC(C)C[C@H](NC(=O)C1CC(=O)N(c2ccc3c(c2)OCCO3)C1)C(=O)N1CCCCC1 (some centres undefined)	-	-	-	-	-
O=C(Nc1cccc(F)c1)c1cccnc1NCCc1ccccc1	-	-	-	-	-
CN(C)c1ccc(N=Nc2nccs2)cc1	.	.	-	-82.3	.
Cc1ccc(C)c(/C=C/C(=O)c2ccccc(=O)c2O)c1	-	-	-	-51.3	-
O=S(=O)(c1ccc2ccccc2c1)N1CCC(c2nc(-c3ccncc3)no2)CC1	-35	-	-	-	-
COc1ccc2cc(C(=O)NCc3ccc4c(c3)CCN4C(=O)c3ccc(C)cc3)[nH]c2c1	-	-	-	.	-
CC(=O)c1c(C)[nH]c(C(=O)N2CCc3ccccc3C2)c1C	-	-	-	-	-
O=C(NCc1ccccc1CN1CCCC1)c1ccc(OCc2cscn2)cc1	-	.	-	-	-
CC1CCN(CC2CCN(C(=O)NCc3ccccc3)CC2)CC1	-	-	-	.	-
COC(=O)c1sc2ccccc2c1NC(=O)c1ccc(S(=O)(=O)N2CCCCC2)cc1	-	-	37.8	-	-
COc1ccccc1C1CCN(Cc2ccc(Cl)cc2Cl)CC1	-	-	-	-96.1	-
CCc1ccccc1NC(=O)NC1CC2CCC(C1)N2Cc1cccs1 (centres undefined)	-	-	-	-54.3	-
O=C(Nc1ccc(Cl)cc1Cl)c1cc(S(=O)(=O)N2CCc3ccccc32)ccc1F	-	-	-	.	-
COc1cccc(CNC(=O)c2ccc(F)c(S(=O)(=O)N3CCCCC3)c2)c1	.	.	-	-	.
O=C(c1ccc(CS(=O)Cc2ccc(Cl)cc2)o1)N1CCN(c2ccc(F)cc2)CC1 (centres undefined)	-36	-	-	-	-
COc1ccccc1N1C(N)=NC(N)=NC1(C)C	-	-	-	-53.0!	-
CCN(CC)c1ccc(C=C(c2nnnn2-c2ccc(C)cc2)c2nnnn2-c2ccc(C)cc2)cc1	-	-	-	-	32
O=C(Nc1ccccc1)C1=C[C@@H](c2coc3ccccc3c2=O)C[C@@H](OCc2ccc(CO)cc2)O1	-37	-	-	-	-
CSc1ccc(CN2CCC(C)(Oc3ccc(CC#N)cc3)C2)cc1 (centres undefined)	.	.	-	-	.
COc1ccc([N+](=O)[O-])cc1NC(c1nnc(-c2ccccc2)o1)c1ccccc1F (centres undefined)	-	-	-	.	-
CC1CCN(S(=O)(=O)c2ccc3c(c2)N(CC(=O)N2CCN(c4ccc(Cl)cc4)CC2)C(=O)CO3)CC1	-	-	-	.	-
Cc1ccc(N(CC(=O)Nc2cc(C)ccc2C)S(C)(=O)=O)cc1	-38	-	-	-	-
Cc1ccc(S(=O)(=O)N2CCOCC2)cc1NC(=O)c1cc([N+](=O)[O-])ccc1N1CCOCC1	-69	-	-	-	-
CC(C)(C)OC(=O)N1CCC(c2c(C(=O)Nc3ccc4c(c3)OCCO4)cnn2-c2ccccc2)CC1	-30	-	-	.	-
CCOC(=O)c1c(C)[nH]c(C(=O)OC/C(O)=C(\C#N)c2nc3ccccc3[nH]2)c1C	-	-	-	-52	-
COC(=O)CCC(=O)c1ccc(OC)c(Cl)c1	-34	-	.	.	-
CC(C)=CCC[C@](C)(OC1OC(COC2OCC(O)C(O)C2O)C(O)C(O)C1O)C1CC[C@]2(C)C1C(O)CC1[C@@]3(C)CCC(O[C@@H]4O[C@H](CO)C(O)C(O)C4O[C@@H]4OC(CO)C(O)C(O)C4O)C(C)(C)C3CC[C@]12C (some centres undefined)	.	.	-	-	.
O=c1oc(=S)oc2c1[C@H](c1ccc(Cl)cc1)O[C@H](C1CC1)C2	.	.	-	-	.

Bioassay records: PubChem, National Center for Advancing Translational Sciences (NCATS)
